Potency, outcome and activity change, negative = inhibition data for 54 compounds are collected here from PubChem BioAssay (NCATS).

A short description of test [1]: qHTS of pediatric cancer cell lines to identify multiple opportunities for drug repurposing: Confirmatory screen for Rh18 cells (AID 1347125). Note: nearly all actives have a fitted effect of over 55% in size. Note: potency is the fitted concentration of half-maximal effect. As to conditions: Rh18 rhabdomyosarcoma cells, viability; series mostly up to 45.9 µM. Summed up:
(§1)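 Viability after 48 h compound treatment at 37C, 500-1,000 cells/well, read as ATP luminescence with CellTiter-Glo. Primary screens used 11-point (MIPE, 0.78 nM-46 µM) or 8-point (NPC, 0.59 nM-46 µM) final concentrations; follow-up screens used 11-point dilutions.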
(Quantitative high-throughput screening tests each substance at several concentrations.)

Test [2] relates to Zika virus NS2B-NS3 protease. Put plainly: Primary screen GU AMC qHTS for Zika virus inhibitors (AID 1347154). Note: nearly all actives have a fitted effect of over 70% in size. Note: potency is the fitted concentration of half-maximal effect. As to conditions: Zika NS2B-NS3 unlinked protease, AMC fluorogenic substrate; series mostly up to 54.1 µM. Summed up:
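Unlinked Zika NS2B hydrophilic domain–NS3 protease complex at 25 nM in 10 mM Tris-HCl pH 8.0, 0.01% Tween 20, with an AMC peptide substrate. Fluorescence change (340/450 nm) over 15 min at room temperature, normalized to controls, fitted to 4-parameter Hill.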

A short description of test [3]: qHTS of pediatric cancer cell lines to identify multiple opportunities for drug repurposing: Confirmatory screen for Rh30 cells (AID 1347126). Note: potency is the fitted concentration of half-maximal effect; nearly all actives have a fitted effect of over 55% in size. The note with it: Rh30 rhabdomyosarcoma cell viability; series mostly up to 45.9 µM. Summed up:
as §1

The nature of test [4]: qHTS of pediatric cancer cell lines to identify multiple opportunities for drug repurposing: Confirmatory screen for Saos-2 cells (AID 1347127). Note: nearly all actives have a fitted effect of over 60% in size. Note: potency is the fitted concentration of half-maximal effect. As to conditions: Saos-2 osteosarcoma cell viability; series mostly up to 45.9 µM. Summed up: as §1
A short description of test [5]: qHTS of pediatric cancer cell lines to identify multiple opportunities for drug repurposing: Confirmatory screen for OHS-50 cells (AID 1347128).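 Note: compound exposure lasted 48 h at 37 degrees C; nearly all actives have a fitted effect of over 55% in size.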 Note: potency is the fitted concentration of half-maximal effect. The note with it: OHS-50 osteosarcoma cells viability; series mostly up to 45.9 µM. Summed up: as §1
Test [6] in a line: qHTS of pediatric cancer cell lines to identify multiple opportunities for drug repurposing: Confirmatory screen for SK-N-SH cells (AID 1347129).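 Note: cells exposed to compound for 48 h before viability read; nearly all actives have a fitted effect of over 60% in size.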 Note: potency is the fitted concentration of half-maximal effect. As to conditions: SK-N-SH neuroblastoma cell viability; series mostly up to 46.1 µM. Summed up:
as §1

The test system of test [7] is Zika virus NS2B-NS3 protease (unlinked). Briefly: Optimization of GU AMC qHTS for Zika virus inhibitors: Unlinked NS2B-NS3 protease assay (AID 1347151). Note: nearly all actives have a fitted effect of over 80% in size. The note with it: recombinant ZIKV NS2B-NS3 protease, fluorogenic AMC substrate; series mostly up to 52.5 µM. Summed up: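 Noncovalent complex of NS2B hydrophilic domain and NS3 protease domain, 25 nM final, in 10 mM Tris-HCl pH 8.0, 0.01% Tween 20. AMC fluorescence change over 15 min at room temperature was fitted to a 4-parameter Hill equation.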

The structures appear in SMILES notation. Inconclusive results are not listed. A call without a number means that no potency is given here. Values without a mark were called inactive. Calls of active or inactive are those of the source. Calls come from the whole dose curve; as a rule, active = well fitted curve in the direction sought with a large enough effect; inconclusive = small, poorly fitted or top-dose-only effect, or another doubt; inactive = no such curve, though single readings can be large; an effect the other way counts as inactive or inconclusive. Positions of bridges follow the written chain, without caps; N, C: chain ends. Non-standard residues stand in square brackets, D forms with d. Residues, ends and D or L forms follow the SMILES beside them. ξ: configuration not given here. *: point of attachment. Octanoyl(6-Me) = CCC(C)CCCCC(=O)*; ξThr(3R) = C[C@@H](O)C(N)C(=O)O; dDab = NCC[C@@H](N)C(=O)O; Dab = NCC[C@H](N)C(=O)O

`Cn1c(Nc2ccc(C(F)(F)F)cc2)nc2cc(Oc3ccnc(-c4ncc(C(F)(F)F)[nH]4)c3)ccc21`: the Potency entry in test [1] and in test [2] was “inactive” in each case. With `COc1cc2c(cc1OC)[C@@H]1C(=O)c3ccc4c(c3O[C@@H]1CO2)C=CC(C)(C)O4`, the Potency in test [3] is 1.85 µM (active); in test [4], 3.69 µM (active). Moreover, the Potency result in test [5] and in test [2] was “inactive” each time. `O=C(C=CC=Cc1ccc2c(c1)OCO2)N1CCCCC1`: the Potency result in test [1], in test [5] and in test [6] was “inactive” throughout. As for `CCc1cnn2c(NCc3ccc[n+]([O-])c3)cc(N3CCCC[C@@H]3CCO)nc12`, the Potency entry in test [4], in test [6] and in test [2] was “inactive” each time. For the compound `O=C1NCCc2[nH]c(-c3ccncc3)cc21`, the Potency in test [4] is 3.69 µM (active); in test [5], 2.93 µM (active); in test [6], 2.09 µM (active). Moreover, the Potency result in test [2] was “inactive”.

`C[C@H]1[C@@H](OC(=O)CCC(=O)O)O[C@@H]2O[C@@]3(C)CC[C@@H]4[C@H](C)CC[C@@H]1[C@@]24OO3`: in test [5], the Potency is 3.29 µM (active). In addition, the Potency entry in test [2] is “inactive”. As for `Cc1[nH]c(C=C2C(=O)Nc3ccccc32)c(C)c1CCC(=O)O`, the Potency result in test [1], in test [4], in test [5], in test [6] and in test [2] was “inactive” in each case.

`N#Cc1c(C2CCNCC2)cc(-c2c(O)cccc2OCC2CC2)nc1N`: the Potency entry in test [1] is “inactive”. Besides, the Potency in test [6] was 23.5 µM (active). `COC(=O)C1C2CC3c4[nH]c5cc(OC)ccc5c4CCN3CC2CC(OC(=O)c2cc(OC)c(OC)c(OC)c2)C1OC` (stereo not drawn): the Potency is 16.5 µM (active) in test [1] and 5.85 µM (active) in test [4]. Also, the Potency entry in test [2] was “inactive”. `CCCCCCCCc1ccc(CCC(N)(CO)CO)cc1`: the result in test [7] was inactive. `CC[C@H]1OC(=O)[C@H](C)[C@@H](O[C@H]2C[C@@](C)(OC)[C@@H](O)[C@H](C)O2)[C@H](C)[C@@H](O[C@@H]2O[C@H](C)C[C@H](N(C)C)[C@@H]2O)[C@](C)(OC)C[C@@H](C)C(=O)[C@H](C)[C@@H](O)[C@]1(C)O`: the Potency result in test [2] was “inactive”. As to `N[C@H]1CN(c2c(F)cc3c(=O)c(C(=O)O)cn(C4C[C@@H]4F)c3c2Cl)CC12CC2` (stereo partly drawn), the Potency result in test [2] is “inactive”. On the same count and under the same terms, then `CCCCCCCN(CC)CCCC(O)c1ccc(NS(C)(=O)=O)cc1` (stereo not drawn), with 24.1 µM (active); and `OCC(O)C(O)C(O)CO` (stereo not drawn), with “inactive”. On the same count and under the same terms, then `CC(C)c1cnn2c(NCc3ccccc3)cc(NCCCCCCN)nc12`, with “inactive”; and `O=C(CN1C(=O)C2(CCCC2)NC[C@H]1c1cc(F)cc(F)c1)Nc1ccc2c(c1)C[C@@]1(C2)C(=O)Nc2ncccc21`, with “inactive”; and `CC(=O)OCC(=O)[C@@]1(O)CC[C@H]2[C@@H]3CCC4=CC(=O)CC[C@]4(C)[C@@H]3C(=O)C[C@@]21C`, with “inactive”. Consider `N=c1ccn2c(n1)O[C@H]1[C@@H](O)[C@@H](CO)O[C@H]12`, for which the Potency result in test [2] is “inactive”. Same read-out and setting: next, `CCOC(=O)N1CCN([N+]([O-])=NOc2ccc([N+](=O)[O-])cc2C#N)CC1`: “inactive”; `CCCCCCCCCCCCCCCC(=O)OC[C@@H](NC(=O)C(Cl)Cl)[C@H](O)c1ccc([N+](=O)[O-])cc1`: “inactive”; `COc1cc(C(=O)NC2CCN(C)CC2)ccc1Nc1ncc2c(n1)N(C1CCCC1)CCC(=O)N2C(C)C`: “inactive”. The same measure, in the same setting: next, `C=CC1=C(C(=O)O)N2C(=O)[C@@H](NC(=O)C(=NO)c3csc(N)n3)[C@H]2SC1`: “inactive”; `N#CC(=C(N)Sc1ccc(N)cc1)c1ccccc1C(F)(F)F`: “inactive”. On the same count and under the same terms, then `C[C@]12C=CC(=O)N[C@@H]1CC[C@H]1[C@H]3CC[C@@H](C(=O)Nc4cc(C(F)(F)F)ccc4C(F)(F)F)[C@@]3(C)CC[C@@H]12`, with “inactive”; and `O=C(Nc1ccc(Oc2ccnc3[nH]ccc23)c(F)c1)c1cccn(-c2ccc(F)cc2)c1=O`, with “inactive”. Consider `O=C(Nc1cccc(Nc2ncc(Br)c(NCCc3cnc[nH]3)n2)c1)N1CCCC1`, for which the Potency entry in test [2] was “inactive”. On the same count and under the same terms, next, `CC1(C)[C@H](O[C@H]2O[C@H](C(=O)O)[C@@H](O)[C@H](O)[C@H]2O[C@@H]2O[C@H](C(=O)O)[C@@H](O)[C@H](O)[C@H]2O)CC[C@@]2(C)[C@H]1CC[C@]1(C)[C@H]2C(=O)C=C2[C@H]3C[C@@](C)(C(=O)O)CC[C@]3(C)CC[C@]21C`: “inactive”; `CC(C)(O)[C@H]1CC[C@@](C)([C@H]2[C@@H](O)C[C@@]3(C)[C@@H]4C[C@H](O[C@@H]5O[C@H](CO)[C@@H](O)[C@H](O)[C@@H]5O)[C@H]5C(C)(C)[C@@H](O[C@@H]6OC[C@@H](O)[C@H](O)[C@@H]6O)CC[C@@]56C[C@@]46CC[C@]23C)O1`: “inactive”. The same measure, in the same setting: next, `CN1CCCN(C(=O)c2cccc(-c3ccc(C=C4C(=O)Nc5ccc(Cl)cc54)o3)c2)CC1`: “inactive”. As for `CC(C)(C)[C@H](NC(=O)c1ccc(N)c(Cl)c1)C(=O)N1CCC[C@@H]1C(=O)N[C@H](C#N)CC(=O)O`, the activity change, negative = inhibition in test [2] was 6.17% [at 6.83 µM]. Turning to `Cn1cc(C2=C(c3c4n(c5ccccc35)CCC(CN)C4)C(=O)NC2=O)c2ccccc21` (stereo not drawn), the Potency result in test [2] was “inactive”.

`COc1cc(OC)cc(-c2ccc3ncc4ccc(=O)n(-c5ccc(N6CCNCC6)c(C(F)(F)F)c5)c4c3c2)c1`: the Potency result in test [2] was “inactive”. Regarding `Nc1ccn(C[C@@H](CO)OCP(=O)(O)O)c(=O)n1`, the Potency result in test [2] was “inactive”. The same measure, in the same setting: next, `O=c1ccn([C@@H]2O[C@H](CO)[C@H](O)[C@@H]2F)c(=O)[nH]1`: “inactive”; `OCCNC1CCCc2c1[nH]c1ccc(-c3ccccc3)cc21` (stereo not drawn): “inactive”; `CCNC(=O)Nc1ccc(-c2nc3c(c(N4CCOC[C@H]4C)n2)CCN(C2COC2)C3)cc1`: “inactive”. The same measure, in the same setting: next, `Cc1cnn(C)c1C(=O)Nc1cc(Nc2ccc3c(C=Cc4ccccn4)n[nH]c3c2)ccc1F`: “inactive”. Same read-out and setting: next, `CN[C@H](CC(C)C)C(=O)N[C@H]1C(=O)N[C@@H](CC(N)=O)C(=O)N[C@@H]2C(=O)N[C@H]3C(=O)N[C@H](C(=O)N[C@H](C(=O)O)c4cc(O)cc(O)c4-c4cc3ccc4O)[C@H](O)c3ccc(c(Cl)c3)Oc3cc2cc(c3O[C@@H]2O[C@H](CO)[C@@H](O)[C@H](O)[C@@H]2O[C@H]2C[C@](C)(N)[C@H](O)[C@H](C)O2)Oc2ccc(cc2Cl)[C@H]1O`: “inactive”; `COc1cc(OC)c(NC(=O)Nc2cc(C)on2)cc1Cl`: “inactive”; `c1ccc2c(Oc3nc(Nc4ccc(N5CCOCC5)cc4)c4ncn(C5CCCCC5)c4n3)cccc2c1`: “inactive”.

`CC[C@H]1OC(=O)[C@H](C)[C@@H](O[C@H]2C[C@@](C)(OC)[C@@H](O)[C@H](C)O2)[C@H](C)[C@@H](O[C@@H]2O[C@@H](C)C[C@H](N(C)C)[C@@H]2O)[C@](C)(O)C[C@@H](C)C(=O)[C@H](C)[C@@H](O)[C@]1(C)O`: in test [2], the Potency entry is “inactive”.

In the case of `CC1=C(C(=O)Nc2cc3cn[nH]c3cc2F)C(c2ccc(Cl)cc2F)N=C(c2ccnc(Cl)c2)N1` (stereo not drawn), in test [2], the Potency entry was “inactive”. Still for that read-out and setting: then `Cc1cncc2cccc(S(=O)(=O)N3CCCN(C(=O)CN)C[C@@H]3C)c12`, with “inactive”; and `CCC(C)CCCCC(=O)N[C@@H](CCN)C(=O)NC(C(=O)N[C@H](CCN)C(=O)N[C@@H]1CCNC(=O)C([C@@H](C)O)NC(=O)[C@@H](CCN)NC(=O)[C@@H](CCN)NC(=O)[C@@H](CC(C)C)NC(=O)[C@H](Cc2ccccc2)NC(=O)[C@H](CCN)NC1=O)[C@@H](C)O` (stereo partly drawn) ({Octanoyl(6-Me)}-[Dab][ξThr(3R)][dDab][dDab][Dab]F[dL][dDab][dDab][ξThr(3R)]; lactam 4-C), with “inactive”. Same read-out and setting: then `COc1cc(N2CCC(C(N)=O)CC2)ccc1Nc1nc(N)c(Cl)c(Nc2ccccc2S(=O)(=O)C(C)C)n1`, with “inactive”; and `CCN1CCN(C(=O)N[C@H](C(=O)N[C@@H]2C(=O)N3C(C(=O)O)=C(CSc4nnnn4C)CS[C@@H]23)c2ccc(O)cc2)C(=O)C1=O`, with “inactive”.

Take `COC(=O)[C@H](CCCN=C(N)N)NS(=O)(=O)c1ccc(C)cc1`: in test [2], the Potency result was “inactive”.

Take `CN(C)CC(=O)N1CCC(c2ccc(NC(=O)c3ncc(C#N)[nH]3)c(C3=CCCCC3)c2)CC1`: in test [2], the Potency result was “inactive”. On the same count and under the same terms, then `O=C1c2cccc(O)c2C(=O)c2c(O)cc(CO)cc21`, with “inactive”. Same read-out and setting: then `NC1=N[C@H]2[C@H](CS[C@H]2CCCCC(=O)O)N1`, with “inactive”; and `N#Cc1ccc(COC[C@H]2O[C@@H](n3c(NCc4ccc(Cl)c(Cl)c4)nc4c(N)ncnc43)[C@@H](O)[C@@H]2O)cc1`, with “inactive”; and `OC[C@H]1OC(O)C[C@@H](O)[C@H]1O` (stereo partly drawn), with “inactive”. `CC(C)(C)[N+]([O-])=Cc1ccc(S(=O)(=O)O)cc1S(=O)(=O)O`: in test [2], the Potency result is “inactive”. For `COc1cc2c(cc1O)CCC1C2CC[C@@]2(C)C1CC[C@@H]2O` (stereo partly drawn), in test [2], the Potency entry was “inactive”.
